# This is a sample that favours compounds with a hit; in the whole collection about 11% have one here.
# ALDH1A1 block: qHTS Assay for Inhibitors of Aldehyde Dehydrogenase 1 (ALDH1A1) | 220,000 tested, 7.3% active | Purified ALDH1A1, NADH fluorescence, propionaldehyde substrate | Potency, µM (series often up to 75.3 µM), usual class: inhibitors; active = well fitted inhibition curve with a large enough effect, not every such curve was filed as active; inconclusive = small, poorly fitted or top-dose-only effect, or another doubt; inactive = no such curve, though single readings can be large or run the other way
# NPSR antag: qHTS Assay for Antagonists of the Neuropeptide S Receptor: cAMP Signal Transduction. 220,000 tested, 1% active. AID 1461, 2008. Q6W5P4. CHO-NPSR cells, cAMP TR-FRET, antagonist mode. Potency, µM (titrated, usually from 38.3 µM), hits mostly inhibitors; note: nearly all actives have a fitted effect of over 50% in size
# Target sequence (Q6W5P4 whole entry, looked up): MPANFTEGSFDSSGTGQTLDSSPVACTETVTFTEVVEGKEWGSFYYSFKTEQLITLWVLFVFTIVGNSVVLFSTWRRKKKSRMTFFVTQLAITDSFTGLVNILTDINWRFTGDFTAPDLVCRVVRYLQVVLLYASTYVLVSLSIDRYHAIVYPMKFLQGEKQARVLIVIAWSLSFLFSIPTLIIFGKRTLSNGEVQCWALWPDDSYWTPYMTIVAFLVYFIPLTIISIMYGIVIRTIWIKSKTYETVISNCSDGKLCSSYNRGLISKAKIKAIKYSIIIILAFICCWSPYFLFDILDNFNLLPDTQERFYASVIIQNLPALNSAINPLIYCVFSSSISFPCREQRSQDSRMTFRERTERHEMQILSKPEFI
# IMPase Li inh: qHTS Assay for Identifying the Cell-Membrane Permeable IMPase Inhibitors: Potentiation with Lithium; AID 1457, 2008; Potency, µM (series often up to 59.4 µM), actives largely listed as inhibitors; CHO-M1 cells, IP1 TR-FRET (IP-One), carbachol + lithium; 210,000 tested, 0.35% active;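 note: IP1 builds up when IMPase is blocked and the TR-FRET signal falls; nearly all actives have a fitted effect of over 50% in size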
#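 CHO-M1, 2000 cells/well, 16–30 h culture; cpd + low Li+, 30 min 37C; lysis with d2-IP1/Eu-anti-IP1 Ab, 10 min RT; TR-FRET 665/620 ratio and 620 channel; AC50 via Hill.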
# PNC inhibitor: High Content Assay for Compounds that inhibit the Assembly of the Perinucleolar Compartment | PC3M PTB-GFP, PNC prevalence imaging, 16 h; active compounds read low | activity change (PNC), negative = inhibition, % at 10 µM | 140,000 tested, 3.1% active | AID 2417, 2010;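 active = readout at or below -70, meaning at least 70% loss of cells showing the perinucleolar compartment, a nuclear body marking cancer cells; inconclusive = readout between -30 and a set limit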
#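 Read-out is percentage of cells bearing a perinucleolar compartment, from automated 20x imaging of fixed, Hoechst-stained PC3M PTB-GFP cells. Cells were seeded 4 h, then exposed 16 h to compound (23 nl of library stock) in duplicate plates.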
# HPGD block: qHTS Assay for Inhibitors of HPGD (15-Hydroxyprostaglandin Dehydrogenase) | 150,000 tested, 4.3% active | purified HPGD, NADH fluorescence kinetic, PGE2 substrate | 15-hydroxyprostaglandin dehydrogenase [NAD(+)] (Homo sapiens), P15428 | Potency, µM, usual class: inhibitors; active = well fitted inhibition curve with a large enough effect, not every such curve was filed as active; inconclusive = small, poorly fitted or top-dose-only effect, or another doubt; inactive = no such curve, though single readings can be large or run the other way
#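 20 nM HPGD preincubated 15 min at room temperature with compound in 50 mM Tris-HCl pH 8, 0.01% Tween 20. Started with 1 mM NAD+ and 30 uM prostaglandin E2; NADH fluorescence (360/450 nm) read 5 times over 30-s intervals, last minus first.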
# IMPase inh: qHTS Assay for Identifying the Cell-Membrane Permeable IMPase Inhibitors | Inositol monophosphatase 1 (Rattus norvegicus), P97697 | 120,000 tested, under 10 active | CHO-M1 cells, IP1 accumulation, HTRF TR-FRET ratio | inhibition (IP1 accumulation), % at 46.1 µM; active = well fitted curve in the direction sought with a large enough effect in the signal ratio, not every such curve was filed as active; inconclusive = small, poorly fitted or top-dose-only effect, or a change in a side signal; inactive = no such curve, though single readings can be large or run the other way; the % refers to the signal ratio;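 note: cells stimulated with carbachol in lithium chloride buffer; higher means more IMPase inhibition seen as more IP1 and lower FRET ratio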
#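 Seeded CHO-M1 cells were dosed with compound at up to 46 uM, stimulated with carbachol for 30 min, then lysed in IP-One detection reagents. Higher IP1 lowers the TR-FRET signal.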
# Hits are given with their value; 0 = inactive; ? = inconclusive; - = no result shown; [ ] = another dose, or the depositor's remark. Unless noted, calls come from the whole dose curve; as a rule, active = well fitted curve in the direction sought with a large enough effect; inconclusive = small, poorly fitted or top-dose-only effect, or another doubt; inactive = no such curve, though single readings can be large; an effect the other way counts as inactive or inconclusive.
SMILES,ALDH1A1 block,NPSR antag,IMPase Li inh,PNC inhibitor,HPGD block,IMPase inh
Cc1ccc(N(C(=O)C2CCCC2)C2C=CS(=O)(=O)C2)cc1 (stereo not drawn),0,0,0,?,0,0
CCn1nc(C(=O)NNC(=O)COc2ccccc2C)c2ccccc2c1=O,0,0,0,-113.4,0,-
O=C(CN1CCCc2ccccc21)NC(=O)NC1CCCCC1,?,0,0,-,-,-
C=CCNC(=S)Nc1cc(S(=O)(=O)N2CCOCC2)ccc1-n1cncn1,4.47µM,0,0,0,0,0
CC1CCc2c(C(=O)Nc3nccs3)csc2C1 (stereo not drawn),0,0,0,0,7.08µM,0
O=C(C1CCC(CNc2c(N3CCOCC3)c(=O)c2=O)CC1)N1CCN(c2ccccc2)CC1 (stereo not drawn),0,0,0,0,0,0
CCn1c(SCC(=O)N/N=C/C=C/c2ccco2)nnc1-c1ccc(OC)cc1,0,0,0,?,32µM,0
COC(CNC(=O)c1ccc2c(c1)nc(C)n2-c1cccc(F)c1)OC,0,0,0,0,11µM,0
CC(C)(C)N(NC(=O)OCc1ccccc1)C(=O)c1ccccc1,0,0,0,-80,0,-
CCCCCC(=O)Nc1ccc(NC(=O)c2cc3ccccc3o2)c(OC)c1,-,-,-,-,-,0
COc1ccc(-c2noc(CCC(=O)NC3CCCCC3)n2)cc1OC,0,0,0,0,35µM,0
O=C(O)C1Nc2c(O)cc(Cl)c([N+](=O)[O-])c2C2C=CCC12 (stereo not drawn),13µM,0,0,-,-,-
O=C(NCc1ccc(Cl)cc1)c1cc(-c2ccco2)on1,?,0,-,0,-,0
CSc1nc(N)nc(SCC(=O)Nc2cccc(F)c2)c1C#N,0,0,0,0,20µM,0
O=C(N/N=C/c1cn(Cc2ccccc2)c2ccccc12)c1ccncc1,14.1µM,0,0,-,-,-
O=C(CCCSc1ccccc1)Nc1nc(-c2ccco2)c(-c2ccco2)s1,?,?,0,0,?,-
Cc1cc(Nc2ccc(Cl)cc2)n(-c2ccccc2)n1,0,0,0,0,7.9µM,0
CC(C)C[C@H](N)c1nnc(S(=O)(=O)Cc2ccc(F)cc2)o1,1.58µM,?,0,0,25.1µM,0
O=C(CC1(O)C(=O)Nc2ccccc21)c1ccc(-n2cccc2)cc1 (stereo not drawn),?,0,0,?,0,0
CSc1ccccc1NC(=S)Nc1cccc(C(F)(F)F)c1,?,0,0,0,0,0
COc1ccc(NC(=O)c2cc3ccccn3n2)cc1,0,0,0,?,0,0
CCCCn1c(N)c(NCCC)c(=O)[nH]c1=O,0,0,0,0,0,-
CCN(CC)S(=O)(=O)c1ccc2c(c1)N(CC(=O)N(CCc1ccncc1)C(C)C)C(=O)CO2,0,0,0,-,-,-
Cc1ccc(-n2nnnc2SCC(=O)N2c3ccccc3NC(=O)C2(C)C)cc1,0,0,0,-100,0,0
CCc1ccc(NS(=O)(=O)c2ccc3[nH]cc(C(=O)NCC4CCCO4)c(=O)c3c2)cc1 (stereo not drawn),?,0,0,?,?,0
SMILES,ALDH1A1 block,NPSR antag,IMPase Li inh,PNC inhibitor,HPGD block,IMPase inh
Cn1c(CCNC(=O)c2ccco2)nc2cc(NC(=O)C3CCCCC3)ccc21,0,0,0,-113.8,0,0
Cn1c(=O)c2c(nc(N3CCCCCC3)n2CCSc2nc3ccccc3o2)n(C)c1=O,4.5µM,0,0,?,0,0
CCCCN1C(=O)N(C)C2NC(=O)NC21 (stereo not drawn),0,0,0,0,0,0
CCc1nn2cc(C(=O)c3cc(Cl)ccc3O)cnc2c1-c1ccc(F)cc1,0,0,0,0,15.8µM,0
Clc1ccc(N=c2ssnc2Cl)cc1,1.1µM,0,0,0,1.8µM,0
Cc1cccc2sc(N(CCCN(C)C)C(=O)c3nc4ccccc4s3)nc12,?,0,0,-118,?,-
Cn1cnnc1Sc1ccc(C(=O)NCCC23CC4CC(CC(C4)C2)C3)cc1[N+](=O)[O-],2.82µM,0,0,0,0,0
